High-throughput results deposited in PubChem BioAssay by several laboratories.
Myeloid diff 2 – promotes myeloid progenitor differentiation. ER-HoxA9 myeloid progenitors, lysozyme-GFP differentiation, flow cytometry. calls only at 10 µM. hit rate 1% among 360,000. AID 624256;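 active = normalized GFP-positive differentiation at or above the plate's own cutoff, the solvent-only control mean plus 3 SD; inconclusive = no clear call, values can overlap the other calls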;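 note: cells exposed to compound for four days before flow analysis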
ABCB6 inh MLPCN – inhibitors of human ABC transporter ABCB6; Q9NP58; K562-ABCB6 porphyrin accumulation, flow cytometry, 1 h; active compounds read low; fluorescence ratio to DMSO, % at 10 µM; hit rate 0.19% among 360,000; AID 602162;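 active = fluorescence ratio to DMSO below 75%, the collection mean minus 3 SD; inconclusive = too few cells collected in the well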;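 note: signal is porphyrin accumulated inside mitochondria; lower ratio means ABCB6 inhibition with less porphyrin fluorescence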
TLR4 MyD88 comp – TLR4-MyD88 interaction inhibition in cells; HeLa CL3-4 TLR4/MyD88 BLA complementation, FRET ratio; O00206+Q99836; inhibition, % at 8.4 µM; AID 861; hit rate 0.18% among 200,000; in the data active = inhibition above about 25%
NOD2 RIPK2 PPI – blocks binding of human NOD2 to RIPK2. CHO BLA complementation NOD2-RIPK2, CCF4 ratio. AID 624267. hit rate 0.38% among 360,000. inhibition, % at 4.98 µM; in the data active = inhibition above about 21%
TLR9-MyD88 block – TLR9-MyD88 interaction inhibition. Q9NR96+Q99836. CHO BLA complementation TLR9-MyD88, CCF4 FRET ratio. inhibition, % at 4.98 µM. hit rate 0.21% among 340,000. AID 504734;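 active = inhibition above the mean over all tested compounds plus 3 SD, cut at about 21% in these data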
TLR9-MyD88 cf – TLR9-MyD88 interaction inhibition, confirmation; shares compounds with TLR9-MyD88 block; CHO TLR9/MyD88 BLA complementation, CCF4 FRET ratio; inhibition, % at 4.98 µM; hit rate 51% among 680;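 active = mean inhibition across three repeats above about 21% taken from the earlier screen, limit read from the data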;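 note: blue over green emission ratio reports constitutive TLR9 MyD88 association via BLA complementation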
BLA counter-1 – non-selective beta-lactamase inhibitors in TLR9-MyD88 counter-screen | shares compounds with TLR9-MyD88 block | CHO-BLA cells, CCF4 FRET ratio, BLA reporter | inhibition, % at 4.98 µM | hit rate 7% among 680;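 active = mean inhibition above a 50% cutoff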;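 note: counterscreen of TLR9-MyD88 hits on CMV-driven BLA in CHO-K1 cells; higher means less blue over green ratio so more BLA blockade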
TLR9 CHO cytotox – counter-screen for TLR9-MyD88 inhibitors: cytotoxicity in CHO cells; shares compounds with TLR9-MyD88 block; luminescence; inhibition, % at 4.98 µM; hit rate 39% among 680; in the data active = inhibition above about 11%
K562 vector FC – counter-screen for ABCB6 inhibitors: effect in vector-only K562 cells. K562 empty-vector cells, flow cytometry fluorescence, 1 h. shares compounds with ABCB6 inh MLPCN. 25 tested, under 10 active. percent response (fluorescence), % at 100 µM;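 active = compounds whose half-maximal effective concentration is below 100 µM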
NOD2-RIPK2 conf – NOD2-RIPK2 interaction inhibition confirmed | shares compounds with NOD2 RIPK2 PPI | CHO cells, NOD2-RIPK2 BLA complementation, CCF4 FRET | inhibition, % at 4.98 µM | hit rate 70% among 1,200 | AID 624370;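 active = mean inhibition across replicates above a set limit taken from the earlier primary screen, cut at about 21% in these data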
BLA counter-2 – NOD2-RIPK2 counterscreen BLA reporter activity; shares compounds with NOD2 RIPK2 PPI; CHO BLA reporter, CCF4 FRET ratio; inhibition, % at 4.98 µM; hit rate 57% among 1,200;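 active = mean inhibition above the low-control mean inhibition plus three low-control SD, cut at about 11% in these data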
Numbers stand for hits; - = inactive; ? = inconclusive; . = no result shown; + = active, no number. Compounds with a hit are over-represented: about 1.7% of the library has one in this group of screens.

SMILES	Myeloid diff 2	ABCB6 inh MLPCN	TLR4 MyD88 comp	NOD2 RIPK2 PPI	TLR9-MyD88 block	TLR9-MyD88 cf	BLA counter-1	TLR9 CHO cytotox	NOD2-RIPK2 conf	BLA counter-2	others
Cc1cc(C(F)(F)F)c2c(N)c(C(=O)NC3CC3)sc2n1	-	-	.	-	-	.	.	.	.	.
Cn1cccc1/C=C1\Cc2ccccc2C1=O	-	-	-	-	-	.	.	.	.	.
CN(c1ccccc1)S(=O)(=O)c1ccc(NC(=O)c2nc(S(C)(=O)=O)ncc2Cl)cc1	?	40	.	100	58	52	-	103	93	51
N#C/C(=C/c1ccc([N+](=O)[O-])cc1)C(N)=O	-	-	-	-	-	.	.	.	.	.
CCCCCC1CCC(c2n[nH]c(=S)n2C)CC1 (centres undefined)	-	-	-	-	-	.	.	.	.	.
CCN1CCN(CCCNC(=O)c2ccc(/C=C3/Sc4ccccc4N(Cc4ccccc4F)C3=O)cc2)CC1	-	-	-	-	-	.	.	.	.	.
CCCc1cc(C(=O)OCC(=O)N(CCC)c2c(N)n(Cc3ccccc3)c(=O)[nH]c2=O)sc1C	-	-	.	-	-	.	.	.	.	.
CN(C)c1ccc(/C=C/c2ccc3ccccc3n2)cc1	-	-	.	46	28	38	53	53	58	71
CC(C)(C)c1ccc(S(=O)(=O)N2CCC(NC(=O)c3ccco3)CC2)cc1	-	-	.	-	-	.	.	.	.	.
CCc1ccc(NC(=O)c2nc(S(=O)(=O)Cc3ccccc3)ncc2Cl)cc1	?	66.0	.	96.3	46.9	50.5	-	97.6	93.6	39.9	K562 vector FC=-
COc1ccc(OC)c(NC(=O)CN(Cc2ccc(F)cc2)C2CCCCC2)c1	-	-	.	-	-	.	.	.	.	.
CCOc1ccc(OCCNC(=O)c2ccc3c(c2)nnn3CC)cc1	-	-	.	-	-	.	.	.	.	.
CCOC(=O)c1ccc(NC(=O)c2nc(S(=O)(=O)Cc3ccccc3)ncc2Cl)cc1	-	46.0	.	55.0	41.6	30.4	-	99.2	86.9	49.7	K562 vector FC=-
O=C1C=CC(=O)N1CCNc1ncc(C(F)(F)F)cc1Cl	?	-	-	47.2	27.9	31.6	-	99.5	85.9	23.5
O=[N+]([O-])c1ccc(N2N=C(c3ccccc3)CC2c2ccccc2O)cc1 (centres undefined)	+	-	.	39	40	33	-	-	51	65
CC(=O)Nc1ccc(NC(=O)c2nc(S(=O)(=O)Cc3cccc(C)c3)ncc2Cl)cc1	?	67.0	.	82.0	26.7	43.5	-	96.7	81.0	44.1	K562 vector FC=-
COC(=O)C1(C(=O)OC)Cc2ccccc2N(S(=O)(=O)c2ccc(C)cc2)C1CC(C)=O (centres undefined)	-	.	.	-	.	.	.	.	.	.
COc1ccccc1CNC(=O)CN1C(=O)c2cccc(N)c2C1=O	-	-	.	30.9	36.5	-	-	-	45.5	49.3
CCOC(=O)COc1ccccc1/C=C\[N+](=O)[O-]	?	-	-	87	33	47	-	96	.	.
COc1ccccc1C1CCN(C(=O)c2ccco2)CC1	-	-	.	-	-	.	.	.	.	.
Cc1ccc(NC(=O)c2nc(S(=O)(=O)Cc3ccccc3C)ncc2Cl)cc1C	?	48.0	.	97.0	40.7	35.0	-	82.7	85.6	33.4	K562 vector FC=-
CC(C)c1nnc(NC(=O)c2nc(S(=O)(=O)Cc3ccccc3)ncc2Cl)s1	?	-	.	26.5	21.7	-	-	29.0	37.0	23.7	K562 vector FC=-
CCN(CC)CCOC(=O)c1ccc(N/C=C(/C#N)c2nc(-c3cccc(OC)c3)cs2)cc1	-	-	.	-	.	.	.	.	.	.
